Laboratory results: PubChem BioAssay
Inconclusive results are not listed. The source made the active and inactive calls. Unless noted, the limit is not given here; nearly all actives have AC50 up to about 26 µM.

How the values were obtained:
[1] = growth inhibition of DIPG glioma cells, dose response, cell-based, SU-DIPG-XVII, MIPE5.0, CellTiter-Glo, qHTS (AID 1347060); settings: SU-DIPG-XVII viability, CellTiter-Glo ATP luminescence;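 as to AC50: cells exposed to compound for 48 hours before viability readout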
[2] = viability loss in pontine glioma line – cell-based, SU-DIPG-XXV, MIPE5.0, CellTiter-Glo, qHTS, dose response (AID 1347065); settings: CellTiter-Glo ATP luminescence;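 also: cells exposed to compound for 48 hours before ATP readout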
[3] = JHH-DIPG-1 glioma cell viability, MIPE5.0 library, CellTiter-Glo luminescence, qHTS (AID 1347067); settings: JHH-DIPG-1 glioma viability, CellTiter-Glo ATP luminescence;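 also: cells exposed to compound for 48 hours before readout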
[4] = SU-DIPG-XXV glioma cell viability, MIPE5.0 library, qHTS (AID 1347068; cut-off not given, nearly all actives have IC50 up to about 30 µM;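 as to IC50: cells exposed to compound for 48 hours before viability readout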)
[5] = SU-DIPG-VI glioma cell viability, MIPE4.0 library, CellTiter-Glo luminescence, qHTS (AID 1347066; cut-off not given, nearly all actives have AC50 up to about 30 µM;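 also: cells exposed to compound for 48 hours before readout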); settings: CellTiter-Glo ATP luminescence
[6] = sensitizers of A549 cells to miR-34 induction, primary screen, imaging, A549 dox-inducible miR-34, nuclei and caspase counts (AID 1347080;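 active = compounds whose cell count with miR-34 switched on is under 0.7 times the count with it off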); settings: A549 miR-34 inducible, Hoechst nuclei count, 48 h
[7] = survival rescue of mitochondrial mutant cells in low glucose, primary screen, MELAS cybrids, Rieske KO mouse fibroblasts, CellTiter-Glo (AID 1508586;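 active = mean z-score across replicates of 1.96 or higher in either the MELAS or the Rieske mutant cell line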;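 also: z relative to plate mean and SD of compound and empty wells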)

For `CNCCCOc1cc(F)c(-c2c(Cl)nc3ncnn3c2N[C@@H](C)C(F)(F)F)c(F)c1`, the AC50 [1] was 0.0833 µM (active), the AC50 [2] was 0.118 µM (active) and the AC50 [3] was 0.105 µM (active). For the same molecule, the IC50 [4] was 0.235 µM (active).

In the case of `CCc1c(C(=O)NNC(=O)[C@@H](O)c2cc(F)cc(F)c2)ccc(O)c1C`, the outcome [1] is reported as “inactive”, the outcome [2] is reported as “inactive” and the outcome [3] is reported as “inactive”.

For `CCn1c(=O)c(-c2ccc(Cl)cc2Cl)cc2cnc(Nc3ccc(N4CCNCC4)c(F)c3)nc21`, the AC50 [1] was 0.59 µM (active), the AC50 [2] was 0.59 µM (active) and the outcome [3] was “inactive”. The outcome [4] was “inactive”.

With `Cc1c(-c2ccnn2C)cc(C(=O)NCc2ccc(S(C)(=O)=O)cn2)c(=O)n1-c1cccc(C(F)(F)F)c1` the outcome [1] was “inactive”, the outcome [2] was “inactive” and the outcome [3] was “inactive”.

For `Fc1ccc2[nH]ccc2c1-c1nc(N2CCOCC2)c2sc(CN3CCN(CC4CC4)CC3)cc2n1`, the AC50 [1] was 20.9 µM (active), the AC50 [2] was 23.5 µM (active) and the AC50 [3] was 23.5 µM (active).

For `C[C@@H]1COCCN1c1cc(-c2ccnn2C)c2ccnc(-c3ccn[nH]3)c2n1`, the AC50 [1] was 1.48 µM (active), the AC50 [2] was 1.86 µM (active) and the AC50 [3] was 5.25 µM (active).

In the case of `CN1CCN(C2CCC(n3cc(-c4ccc(Oc5ccccc5)cc4)c4c(N)ncnc43)CC2)CC1` (configuration not stated), the AC50 [1] is reported as 1.48 µM (active), the AC50 [2] is reported as 1.86 µM (active) and the AC50 [3] is reported as 7.42 µM (active). The IC50 [4] was 8.33 µM (active).

In the case of `CCS(=O)(=O)N1CC(CC#N)(n2cc(-c3ncnc4[nH]ccc34)cn2)C1`, the AC50 [1] is reported as 18.6 µM (active), the AC50 [2] is reported as 18.6 µM (active) and the outcome [5] is reported as “inactive”. For the same molecule, the outcome [3] was “inactive”, the fold change ([6]; stronger effect = lower value, cell number ratio, induced over uninduced) was 0.973 (inactive) and the fold change ([6]; measured here: relative caspase fold change +Dox/-Dox) was 0.869. The cell count ([6]; measured here: total cells with miR-34 induction, stronger effect = lower value) was 8770, the cell count ([6]; measured here: total cells without miR-34 induction) was 9020 and the z-score ([7]; MELAS cybrid survival, CellTiter-Glo 48 h, stronger effect = higher value) was -0.48 (inactive). It also gave a z-score ([7]; Rieske KO mouse fibroblast survival, CellTiter-Glo 72 h) of 0.0326.

With `Cc1c(NC(=O)c2cc3c(s2)CCCC3)cccc1-c1cn(C)c(=O)c(Nc2ccc(C3C(=O)N(C)CCN3C)cc2)n1` (configuration not stated) the AC50 [1] was 23.5 µM (active), the AC50 [2] was 18.6 µM (active) and the AC50 [3] was 18.6 µM (active).

In the case of `Cc1cc(Nc2cc(N)ncn2)c(=O)n2c1C(=O)NC21CCCCC1`, the outcome [1] is reported as “inactive”, the outcome [2] is reported as “inactive” and the outcome [3] is reported as “inactive”. For the same molecule, the outcome [4] was “inactive”.

In the case of `O=C(Nc1nnc(-c2ccco2)o1)c1cc(-c2ccccc2)nc2ccccc12`, the AC50 [1] is reported as 26.3 µM (active), the AC50 [2] is reported as 20.9 µM (active) and the AC50 [5] is reported as 14.8 µM (active). For the same molecule, the outcome [4] was “inactive”.

For `C[C@H]1CNC(=O)c2cnn3ccc(nc23)N[C@H](C)c2cc(F)ccc2O1`, the AC50 [1] was 1.05 µM (active), the AC50 [2] was 0.934 µM (active) and the AC50 [3] was 1.48 µM (active). The IC50 [4] was 2.95 µM (active).

With `COc1ccc2[nH]c(C(=O)N3CCC(CC(C)(C)O)CC3)cc2c1` the outcome [1] was “inactive”, the outcome [2] was “inactive” and the outcome [3] was “inactive”.

In the case of `COc1ccc2c(c1)CC[C@@H](CN(C)CC(=O)O)[C@H]2c1ccccc1`, the outcome [1] is reported as “inactive”, the outcome [2] is reported as “inactive” and the outcome [5] is reported as “inactive”. The outcome [3] was “inactive” and the outcome [4] was “inactive”.

With `CCOc1cc(C(=O)N2CCC(N3CCN(C)CC3)CC2)ccc1Nc1ncc2c(n1)N(C1CCCC1)c1ccccc1C(=O)N2C` the AC50 [1] was 23.5 µM (active), the AC50 [2] was 20.9 µM (active) and the AC50 [3] was 26.3 µM (active). The IC50 [4] was 20.9 µM (active).

For `C[C@]1(C(=O)N(CCCC(=O)O)Cc2cccc(Cl)c2)CCN1C(=O)c1csc2ccccc12`, the outcome [1] was “inactive”, the outcome [2] was “inactive” and the outcome [3] was “inactive”. The outcome [4] was “inactive”.

With `NC(=O)[C@H]1CCS[C@@H]2C[C@]3(CCCN3C(=O)Cc3ccc(NC(=O)COc4ccc(Cl)cc4Cl)cc3)C(=O)N12` the AC50 [1] was 4.17 µM (active), the AC50 [2] was 10.5 µM (active) and the AC50 [3] was 16.6 µM (active).

With `COc1ccc2[nH]c3c(c2c1)CCN[C@]31CS[C@@H]2c3c(OC(C)=O)c(C)c4c(c3[C@H](COC1=O)N1[C@@H]2[C@H]2c3c(cc(C)c(OC)c3O)C[C@@H]([C@@H]1O)N2C)OCO4` the AC50 [1] was 0.000959 µM (active), the AC50 [2] was 0.0034 µM (active) and the AC50 [3] was 0.00135 µM (active).

For `O=C(NCC(=O)N1CC[C@H](NC2CCC(O)(c3ccc(-c4ncccn4)cn3)CC2)C1)c1cccc(C(F)(F)F)c1` (some centres not stated), the outcome [1] was “inactive”, the outcome [2] was “inactive” and the outcome [3] was “inactive”. The outcome [4] was “inactive”.

For `Oc1ccc([C@@H]2Oc3ccc(O)cc3[C@@H]3CCC[C@@H]32)cc1`, the AC50 [1] was 13.2 µM (active), the AC50 [2] was 11.8 µM (active) and the outcome [5] was “inactive”.

For `COc1cc2c(NC3CCN(C)CC3)nc(N3CCCN(C)CC3)nc2cc1OCCCN(C)C`, the outcome [1] was “inactive”, the outcome [2] was “inactive” and the outcome [3] was “inactive”. The outcome [4] was “inactive”.

In the case of `O=C(Cc1ccccc1)Nc1nnc(CCSCCc2nnc(NC(=O)Cc3ccccc3)s2)s1`, the outcome [1] is reported as “inactive”, the AC50 [2] is reported as 11.8 µM (active) and the AC50 [3] is reported as 14.8 µM (active). The outcome [4] was “inactive”.

In the case of `O=C1NC(=O)[C@@H](c2c[nH]c3ccccc23)[C@H]1c1cn2c3c(cccc13)CCC2`, the AC50 [1] is reported as 0.525 µM (active), the AC50 [2] is reported as 0.742 µM (active) and the AC50 [3] is reported as 1.66 µM (active).

For `CC(C)C[C@@H]1NC(=O)[C@@H](C(C)C)NC(=O)[C@@H]2CCCN2C(=O)[C@@H](CC(=O)O)NC(=O)[C@@H](Cc2c[nH]c3ccccc23)NC1=O`, the outcome [1] was “inactive”, the outcome [2] was “inactive” and the outcome [3] was “inactive”. For the same molecule, the outcome [4] was “inactive”.

In the case of `CC(C)(CO)n1cc(C(=O)c2cncc(NC(=O)Cc3ccc(Cl)cn3)c2)c2cnc(N)nc21`, the outcome [1] is reported as “inactive”, the outcome [2] is reported as “inactive” and the outcome [3] is reported as “inactive”. For the same molecule, the outcome [4] was “inactive”.

For `CC[C@H](NC(=O)[C@H](CS(=O)(=O)CC1CC1)N[C@@H](c1ccc(F)cc1)C(F)(F)F)C(=O)C(=O)NC1CC1`, the outcome [1] was “inactive”, the outcome [2] was “inactive” and the outcome [3] was “inactive”.

For `CCC[C@H](N[C@H]1CCc2cc(F)cc(F)c2C1)C(=O)Nc1cn(C(C)(C)CNCC(C)(C)C)cn1`, the AC50 [1] was 33.2 µM (active), the AC50 [2] was 18.6 µM (active) and the AC50 [3] was 23.5 µM (active).

For `O=C(Nc1nccs1)C(c1cc(F)ccc1O)N1Cc2ccccc2C1=O` (configuration not stated), the outcome [1] was “inactive”, the outcome [2] was “inactive” and the outcome [3] was “inactive”. The outcome [4] was “inactive”.

In the case of `COc1cccc(-c2c(C)n(Cc3c(F)cccc3C(F)(F)F)c(=O)n(C[C@H](NCCCC(=O)O)c3ccccc3)c2=O)c1F`, the outcome [1] is reported as “inactive”, the outcome [2] is reported as “inactive” and the outcome [3] is reported as “inactive”. The outcome [4] was “inactive”.

For `COc1cc(N2CCN(C)CC2)ccc1Nc1ncc2c(n1)N(C)c1ccccc1C(=O)N2C`, the AC50 [1] was 18.6 µM (active), the AC50 [2] was 18.6 µM (active) and the AC50 [3] was 14.8 µM (active).

For `CC(C)[C@](O)(c1ccc2cc(OC(F)F)c(OC(F)F)cc2c1)c1cn[nH]n1`, the outcome [1] was “inactive”, the outcome [2] was “inactive” and the outcome [3] was “inactive”. The outcome [4] was “inactive”.

In the case of `Cn1cc(C2=C(c3cn(C)c4cc([N+](=O)[O-])ccc34)C(=O)NC2=O)c2ccccc21`, the AC50 [1] is reported as 0.332 µM (active), the AC50 [2] is reported as 0.263 µM (active) and the AC50 [3] is reported as 0.468 µM (active). For the same molecule, the IC50 [4] was 4.68 µM (active).
